Hit rate of the full screen: of about 16,000 compounds, about 5,100 (32%) were called active. Not shown: some 25% with an inconclusive outcome. The list shows a part of the results. Unmarked numbers belong to inactive results. The call rests on the fitted dose curve; in most records, active means well fitted curve in the direction sought with a large enough effect; inconclusive means small, poorly fitted or top-dose-only effect, or effect the other way; inactive means no such curve, though single readings can be large or run the other way.
On the % scale 0 is the no-effect control and ±100 the full control effect.

Chain of Cytochrome P450 3A4 (Homo sapiens) (P08684 whole entry, looked up): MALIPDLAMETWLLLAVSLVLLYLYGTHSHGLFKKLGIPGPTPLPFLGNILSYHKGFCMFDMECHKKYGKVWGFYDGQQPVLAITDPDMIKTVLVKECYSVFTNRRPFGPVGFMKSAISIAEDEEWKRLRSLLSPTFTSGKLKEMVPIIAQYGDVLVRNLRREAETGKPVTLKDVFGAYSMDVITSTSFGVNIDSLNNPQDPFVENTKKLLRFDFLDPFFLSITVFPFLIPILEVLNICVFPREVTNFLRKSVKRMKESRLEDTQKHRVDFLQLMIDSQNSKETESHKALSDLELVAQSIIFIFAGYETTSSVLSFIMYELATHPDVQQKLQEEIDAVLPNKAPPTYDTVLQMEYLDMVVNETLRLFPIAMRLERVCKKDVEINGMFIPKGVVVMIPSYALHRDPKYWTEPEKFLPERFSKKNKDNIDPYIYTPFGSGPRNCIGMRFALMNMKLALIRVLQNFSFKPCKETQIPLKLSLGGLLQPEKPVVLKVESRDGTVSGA

The assay addresses Cytochrome P450 3A4 (Homo sapiens) (UniProt P08684). As to the kind of experiment: Cytochrome panel assay with activity outcomes. The conditions noted are these: recombinant CYP, pro-luciferin dealkylation, luminescence, p450-cyp3a4; series mostly up to 57.1 µM; activity, negative = inhibition: at the top concentration.
In the case of `O=C(CSc1ccc(Cl)cc1)Nc1ccc(N2CCN(c3ccccc3)CC2)c(F)c1`, the “activity, negative = inhibition” value is -28.4%.

Consider `c1ccc(CCNCc2ccco2)nc1`, for which the activity, negative = inhibition was -15.3% [at 11.4 µM].

With `c1coc(CN2CCN(C(c3cccs3)c3nnnn3C3CCCC3)CC2)c1` (stereo unspecified), the AC50 is 14.1 µM (active).

On to `CC(=O)N1CCN(C(=O)CC2OC(=O)c3ccccc32)CC1` (stereo unspecified), for which the AC50 is 12.6 µM (active).

Regarding `O=C(N[C@@]1(C(=O)O)C[C@@H]1c1ccccc1)c1ccccc1`, the activity, negative = inhibition is -6.56% [at 11.4 µM].

As for `Cc1cccc(CNc2ncncc2-c2ccc3c(c2)OCO3)c1`, the concentration at half-maximal activity (AC50) is 0.251 µM (active).

As to `COC(=O)[C@@H]1C[C@H]1[C@@H](NC(=O)c1ccccc1)c1ccccc1`, the “activity, negative = inhibition” value was 14.7%.

In the case of `C/C(=N\N1CCN(C2c3ccccc3-c3ccccc32)CC1)c1ccncc1`, the half-maximal activity concentration (AC50) was 1 µM (active).

For the compound `CCN(CC(=O)Nc1ccc(N2CCOCC2)cc1)Cc1nc2ccccc2c(=O)[nH]1`, the “activity, negative = inhibition” value was -42.3%.

In the case of `COC(=O)c1cc2c(ccn2-c2ccc(F)cc2)n1CC(C)C`, the “activity, negative = inhibition” value was 12.9%.

For the compound `CCCCC1=NN2C(=N)CC(=O)N=C2S1`, the “activity, negative = inhibition” value is -20.3%.

In the case of `CN(C)c1ccc(-c2cncnc2NCc2cccnc2)cc1`, the AC50 is 0.631 µM (active).

For `NS(=O)(=O)c1ccc(NC(=O)Nc2cccc3ccccc23)cc1`, the activity, negative = inhibition is -6.44% [at 11.4 µM].

For `CCCCSc1nc(C)cc(NC(=S)Nc2ccc(OC)cc2)n1`, the AC50 is 7.08 µM (active).

In the case of `CC1(C)C(=O)C(c2ccccc2)=C2CN3C(=O)N(CCc4ccccc4)C(=O)C3(Cc3ccc(F)cc3)C=C21` (stereo unspecified), the AC50 was 3.16 µM (active).

For `COc1ccc(-n2c(C)n[nH]c2=O)cc1OC`, the “activity, negative = inhibition” value is 2.19%.

For `Cc1oc(-c2ccccc2Cl)nc1CSCC(=O)NC1CC1`, the AC50 was 4.47 µM (active).

Take `O=C1CCCC=C1[C@@H](O)CCOC(c1ccccc1)(c1ccccc1)c1ccccc1`: the activity, negative = inhibition was -80.3% [at 11.4 µM].

In the case of `COC(=O)Cn1cnc(=O)c(C#N)c1/C=C/N(C)C`, the “activity, negative = inhibition” value was -1.13%.

For the compound `C/C(=N/NS(=O)(=O)c1ccc(C)cc1)P(=O)(O)O`, the activity, negative = inhibition was -8.75% [at 11.4 µM].

Turning to `Cc1cccc(N(CC(=O)N2CCOCC2)S(C)(=O)=O)c1`, the “activity, negative = inhibition” value is -0.837%.

Regarding `COc1ccc(NC(=O)C2CC(=O)NC3=C2C(=O)CC(C)(C)C3)cc1` (stereo unspecified), the “activity, negative = inhibition” value was -22.9%.

Regarding `COc1cccc(-c2cc(NCc3cccnc3)ncn2)c1`, the AC50 was 3.98 µM (active).

As for `CCN(CC)C(=O)C1=C(C)NC(=S)NC1c1cn(-c2ccccc2)nc1-c1ccc(Cl)cc1` (stereo unspecified), the AC50 is 7.08 µM (active).

`O=C(CN1CCCCC1)Nc1cccc([N+](=O)[O-])c1`: the “activity, negative = inhibition” value was 22.9%.

Consider `C[C@@H]1/C=C\CC(=O)OC[C@H](C)C(=O)N2CCC[C@@H]2C(=O)OC1`, for which the “activity, negative = inhibition” value was -18.8% [at 11.4 µM].

`CN(C)Cc1cc(C(C)(C)C)ccc1-c1ccc(C(C)(C)C)cc1CN(C)C`: the activity, negative = inhibition was 5.04% [at 11.4 µM].

Take `CCOC(=O)C[n+]1c(C)sc2ccc(OC)cc21`: the AC50 is 3.55 µM (active).

In the case of `CCC(=O)Nc1ccc2c(c1)C(=O)c1ccccc1C2=O`, the AC50 is 7.08 µM (active).

Regarding `C[C@@H](CNC(N)=O)NC(N)=O`, the activity, negative = inhibition is -2.29% [at 11.4 µM].

Turning to `COC(=O)Nc1nc2ccc(C(=O)c3ccccc3)cc2[nH]1`, the activity, negative = inhibition was -1.41% [at 25.6 µM].

Consider `NC(N)=[N+]1CCc2ccccc2C1`, for which the “activity, negative = inhibition” value was -1.96%.

As to `COc1ccc(CC(=O)O/N=C(\N)Cc2ccc(OC)cc2)cc1`, the AC50 was 10 µM (active).

As for `COc1ccc(-n2nnnc2/C=C\Nc2ccccc2C(=O)c2ccccc2)cc1`, the “activity, negative = inhibition” value is 19.1%.

For the compound `CCCc1nnc(NC(=O)CN2C(=O)C3C4C=CC(C4)C3C2=O)s1` (stereo unspecified), the AC50 was 12.6 µM (active).

As for `COc1ccc(/C(O)=C2/C(=O)C(=O)N(CCCC(=O)O)C2c2ccc(OC)cc2)cc1` (stereo unspecified), the “activity, negative = inhibition” value is 3%.

For `CC(=O)NCCc1ccc(O)c(O)c1`, the “activity, negative = inhibition” value is -7.98%.

Take `CC(=O)Nc1nnc(SCc2ccc(F)cc2)s1`: the “activity, negative = inhibition” value was -13.1%.

`Fc1ccc2nc(Nc3nc4c(s3)CCCC4)sc2c1`: the AC50 is 22.4 µM (active).

`CC(C)OCCCN1CN(S(=O)(=O)c2cccc(Cl)c2)c2nc3ccccc3nc21`: the half-maximal activity concentration (AC50) was 7.94 µM (active).

For `COc1ncc2ncc(=O)n(C)c2n1`, the “activity, negative = inhibition” value is -13%.

`Cc1sc(N/N=C/C=C/c2ccccc2)nc1-c1ccccc1`: the activity, negative = inhibition was -9.33% [at 11.4 µM].

Turning to `O=C(CNC(=O)c1cccs1)NCC(=O)OCc1ccc(Cl)cc1Cl`, the AC50 was 7.08 µM (active).

Consider `Cc1ccc(C)c(S(=O)(=O)NCc2ccc(C(=O)N3CCC(Cc4ccccc4)CC3)cc2)c1`, for which the AC50 is 2.24 µM (active).

For the compound `COc1ccc(-c2n[nH]c(C)c2-c2ccc(Cl)cc2)c(O)c1`, the AC50 is 14.1 µM (active).

For `COc1ccccc1CNc1ncncc1-c1ccc(C(=O)N(C)C)cc1`, the AC50 was 2.51 µM (active).

For the compound `CCOC(=O)c1cc(-c2ccccc2)sc1NC(=O)C(C)(C)C`, the “activity, negative = inhibition” value was 2.53%.

Turning to `CC(C)(C)c1ccc(O)c(CN(Cc2c(O)ccc3ccccc23)C2CCCCC2)c1`, the activity, negative = inhibition is -11.1% [at 11.4 µM].

In the case of `COc1ccc(-n2c(=O)c(-c3ccccc3)nc3cnc(N4CCOCC4)nc32)cc1`, the “activity, negative = inhibition” value is -13.6%.

Take `N#Cc1ccccc1Sc1ccccc1N`: the AC50 is 17.8 µM (active).

In the case of `Cc1ccc(/C=C2\SC(=S)N(CCCC(=O)Nc3ccccn3)C2=O)cc1`, the “activity, negative = inhibition” value was -14.5% [at 2.29 µM].

As to `Cc1cccc(C(=O)NC2CCN(C(=O)N3CCOCC3)CC2)c1`, the “activity, negative = inhibition” value is -3.42%.

As for `Cc1ccc(-c2c3c(nc4sc(C(N)=O)c(N)c24)CCC3)cc1`, the activity, negative = inhibition is 0.806% [at 2.29 µM].

Regarding `Cc1ccc(NC(=O)/C(=C\c2cccnc2)NC(=O)c2ccco2)cc1`, the “activity, negative = inhibition” value is 15.8%.

Turning to `O=C(O)c1sc2cc(C(F)(F)F)cnc2c1-c1ccccc1`, the “activity, negative = inhibition” value is -2.07%.

For the compound `Cc1cc(OC(=O)c2ccc(Cl)cc2)cc(=O)n1C`, the “activity, negative = inhibition” value was -9.63%.

`CCOc1ccccc1NC(=O)CCC(=O)O`: the “activity, negative = inhibition” value was -0.16%.

Turning to `COc1ccc(-c2nc3cnc(N4CCNCC4)nc3n(Cc3cccc(OC)c3)c2=O)cc1`, the AC50 is 15.8 µM (active).

Regarding `CC(C)c1ccc(/C=C2\C=C(c3ccc4ccccc4c3)OC2=O)cc1`, the activity, negative = inhibition was -9.49% [at 11.4 µM].

Consider `CN(C)c1ccc(-c2nc(NCc3cccnc3)c3ccccc3n2)cc1`, for which the AC50 is 2 µM (active).

For `O=[N+]([O-])c1ccc2c(c1)S(=O)c1ccccc1-2` (stereo unspecified), the activity, negative = inhibition is -11.3% [at 11.4 µM].

(Values after PubChem BioAssay AID1851 (National Center for Advancing Translational Sciences (NCATS), 2009).)
